Screening data (PubChem)
D2 PAM-1 – positive allosteric modulators of human D2 dopamine receptor. P14416. HEK293 T-REx D2, calcium flux, EC20 dopamine potentiation. potentiation, % at 10 µM. 340,000 compounds, 0.34% hits. AID 485347;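 active = potentiation over 3 SD above the plate norm, cut at about 30% in these data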; also: 0% is about no effect
Target sequence (P14416 whole entry, looked up): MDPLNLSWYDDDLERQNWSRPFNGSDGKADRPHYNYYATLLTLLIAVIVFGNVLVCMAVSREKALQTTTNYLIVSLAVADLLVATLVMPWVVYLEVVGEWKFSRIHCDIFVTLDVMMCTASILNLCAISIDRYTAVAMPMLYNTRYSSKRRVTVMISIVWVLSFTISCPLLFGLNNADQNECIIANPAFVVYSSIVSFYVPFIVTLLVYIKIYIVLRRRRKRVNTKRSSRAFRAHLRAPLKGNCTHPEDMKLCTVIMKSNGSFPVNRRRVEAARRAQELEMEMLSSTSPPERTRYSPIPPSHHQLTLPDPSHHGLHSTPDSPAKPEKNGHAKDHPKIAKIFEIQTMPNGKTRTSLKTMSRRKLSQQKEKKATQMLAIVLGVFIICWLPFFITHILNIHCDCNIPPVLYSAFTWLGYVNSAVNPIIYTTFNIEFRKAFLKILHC
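Tetracycline-induced Hek293 Trex D2 cells, force-coupled to calcium, loaded with no-wash calcium dye. Compound added with 180 s kinetic read for agonism, then EC20 dopamine and a further 180 s read for potentiation.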
D2 antagonist – antagonizes the human D2 dopamine receptor; P14416; HEK293 TREx D2 cells, calcium flux, dopamine EC80; inhibition, % at 10 µM; 340,000 compounds, 2% hits; AID 485344; in the data active = inhibition above about 30%; inactive = below that, where a call was filed; also: 0% is about no effect
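Overnight-induced (tetracycline, 30 C) HEK293 T-REx cells carrying force-coupled D2 receive a no-wash calcium dye, then compound, then EC80 dopamine at 180 s; signals are read kinetically throughout.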
D2 ag-1 – activates the human D2 dopamine receptor; P14416; HEK293 T-REx D2 cells, calcium flux agonist mode; activation, % at 2 µM; 340,000 compounds, 0.53% hits; AID 485358;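 active = activation over 3 SD above normal in the single-dose calcium agonist read, cut at about 30% in these data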; also: 0% is about no effect
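Calcium-flux readout, 1 cycle/sec over 180 s following compound pin transfer, in inducible HEK293 Trex D2 cells (force-coupled); dopamine controls included. Positive calcium responses during this window marked compounds as potential agonists.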
D2 ag-2 – human D2 receptor agonism in beta-arrestin assay | P14416 | DiscoveRx PathHunter D2 beta-arrestin, luminescence, 90 min; 100% = 57 uM dopamine signal | activation, % (test concentration not listed) | 360,000 compounds, 0.084% hits; in the data active = activation above about 40%; inconclusive = between about 15% and that limit
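Agonist mode: compounds alone added to overnight-plated D2 PathHunter cells for 90 min at 37 C, with 57 uM final dopamine (EC100) defining full response. Beta-arrestin recruitment detected by chemiluminescent reagent, read after 1 h at ambient temperature.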
D2 PAM-2 – human D2 receptor positive allosteric modulation; DiscoveRx D2 beta-arrestin cells, luminescence, 90 min; 100% = 57 uM dopamine signal; 360,000 compounds, 0.23% hits; potentiation, % (test concentration not listed); P14416; in the data active = potentiation above about 50%; inconclusive = mostly about 30% to 49%
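D2 cells co-treated with compound plus 50 nM dopamine (EC20) for 90 min at 37 deg C to detect potentiation. Beta-arrestin recruitment was read as enzyme-fragment luminescence after 1 h at ambient temperature. Full response was set by 57 uM dopamine.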
* marks the source's active call; other numbers are inactive results; ? = inconclusive; . = no result given. A selection: hits, their analogues and other compounds. The true share with any hit is near 2.4%.

SMILES | D2 PAM-1 | D2 antagonist | D2 ag-1 | D2 ag-2 | D2 PAM-2
Cc1cccc(N2CCN(C(=O)CNC(=O)C3CCCCC3)CC2)c1C | -4 | 1 | 1 | 2 | 14
Cc1ccc(S(=O)(=O)N2CCC(C(=O)OCC(=O)NCc3cccc(Cl)c3)CC2)cc1C | . | . | . | 1 | -4
CCCCNc1c(-c2ccc(OC)c(SC3CCCCC3)c2)nc2ccc(C)cn12 | . | . | . | 48* | -9
O=c1ncn(C2CCCCC2)c(=O)[nH]1 | . | . | . | 0 | -3
O=c1oc(-c2ccco2)nc2c1cnn2-c1ccccc1 | -1 | 2 | 1 | -3 | -8
O=C(CCCn1cnc([N+](=O)[O-])n1)Nc1cccc(O)c1 | 6 | 35* | 2 | 1 | 4
CCN1CCN(C2CC(=O)NC2=O)CC1 (stereo not given) | 2 | -5 | -1 | . | .
NS(=O)(=O)c1ccc(CCNC(=O)C2CCN(S(=O)(=O)c3ccccc3)CC2)cc1 | 7 | -11 | -1 | -3 | -3
CC1(C)CC(=O)C(N=Nc2ccc3ncsc3c2)=C(O)C1 | -7 | 7 | 0 | -5 | 1
O=C(NCCN1CCN(c2ccccc2)CC1)c1cccn2c(=O)c3ccccc3nc12 | 7 | 18 | 6 | -4 | -27
CCOc1ccc(-c2cnc(NCc3ccc(C(F)(F)F)cc3)n2C)cc1 | -21 | . | . | . | .
CCOc1c(C)cnc2c1c(=O)n(Cc1c(F)cccc1Cl)c(=O)n2C | 2 | 0 | 0 | 2 | -13
COc1ccc2nc(SCC(C)=O)c(C#N)cc2c1 | 7 | -3 | 14 | -1 | -2
CCN(CC)CCN(C(=O)c1ccc2c(c1)CCCC2)c1nc2ccc(C)cc2s1 | -22 | 46* | -1 | 4 | -25
Cc1ccc(/C=C2\SC(=S)N(/N=C/c3cc([N+](=O)[O-])ccc3O)C2=O)o1 | 1 | 32* | 0 | 0 | -7
Cn1c(=O)c2cn3ncccc3c2n(C)c1=O | 3 | 13 | 0 | . | .
COc1ccccc1N1CCN(C2CCCN(C(=O)c3ccoc3C)C2)CC1 (stereo not given) | -16 | 31* | 0 | -3 | -47
c1ccc(CN2CCN(CCOCCOc3cccc4ccccc34)CC2)cc1 | -24 | -5 | 1 | 1 | -6
CC1CCN(S(=O)(=O)c2ccc(NC(=O)CN3CCN(C)CC3)cc2)CC1 | 8 | 12 | 0 | 0 | -3
COc1ccc(S(=O)(=O)Nc2c(O)ccc3ccccc23)cc1OC | . | . | . | ? | 107*
COc1ccccc1CCNCc1ccc(OC)c(OCc2ccccc2)c1 | . | . | . | -2 | -16
CS(=O)(=O)N(CCc1ccccc1)CC(=O)N1CCN(Cc2ccc3c(c2)OCO3)CC1 | 8 | 44* | -2 | -3 | -10
CN1C(=O)/C(=C/c2cc(C(C)(C)C)c(O)c(C(C)(C)C)c2)NC1=S | 2 | -2 | -2 | ? | 52*
CCCCS(=O)CC(CS(=O)CCCC)OC(=O)c1ccccc1 (stereo not given) | -6 | 0 | 0 | -3 | -9
Cc1nn(Cc2ccccc2)c(C)c1NC(=O)c1noc2c1CCc1ccccc1-2 | 31* | -4 | 0 | 0 | -4
SMILES | D2 PAM-1 | D2 antagonist | D2 ag-1 | D2 ag-2 | D2 PAM-2
CCN(CC)CCN1C(=O)C(=O)/C(=C(/O)c2ccc(Cl)cc2)C1c1ccncc1 (stereo not given) | 2 | 40* | 0 | 2 | -6
CCC(C)NC(=O)CSc1nc2cc3c(cc2c(=O)n1CCCCCC(=O)NCc1ccc2c(c1)OCO2)OCO3 (stereo not given) | 3 | . | 3 | . | .
CC(=O)NCCc1c[nH]c2ccc(OCC(O)CNC(C)(C)C)cc12 (stereo not given) | 7 | -2 | 1 | -5 | 1
Cc1ccc(-c2nnc(-c3ccc4c(c3)OCO4)o2)cc1 | 17 | -12 | 5 | -3 | -10
c1ccc(CNc2nc3ccccc3n3cnnc23)nc1 | 0 | 20 | 1 | -1 | -2
O=C(OCC(=O)N1CCCCCC1)c1cc(S(=O)(=O)N2CCOCC2)ccc1F | . | . | . | 1 | -1
CCOc1ccc(-c2c(C(=O)N/N=C/c3ccc(C)cc3)nnn2-c2nonc2N)cc1 | 6 | -2 | 39* | 5 | -1
CCOC(=O)c1[nH]c2c(c1-c1ccccc1)C(=O)CC(c1ccccc1)C2 (stereo not given) | -6 | 31* | 1 | 0 | -1
CCOc1ccccc1NC(=O)CSc1ccc([N+](=O)[O-])cc1 | -14 | 41* | 0 | -3 | -5
COC(=O)c1ccccc1NC(=O)c1cnc2c(-c3cccc(C)c3)c(C)nn2c1C | 18 | . | -1 | . | .
COc1ccc(CCNC(=O)[C@@H](NC(N)=O)C(C)C)cc1 | -1 | 50* | 10 | 0 | -21
COc1ccc(CCNS(=O)(=O)c2ccc(F)c(C(=O)Nc3ccc(Cl)cc3)c2)cc1OC | 16 | . | 0 | . | .
CC(NC(=O)c1ccccc1Cl)c1nnc(SCC(=O)Nc2ccc(C(=O)O)cc2)n1C (stereo not given) | -2 | 30* | -1 | 0 | -3
CCOc1ccccc1NC(=O)N1CCC2(CC1)Oc1ccccc1C(=O)N2Cc1ccccc1F | 2 | . | 0 | . | .
O=C(OCCN1C(=O)c2cccc3c(N4CCOCC4)ccc(c23)C1=O)c1cccc(Cl)c1 | -18 | 35* | 74* | 2 | -29
N=C1/C(=C\c2coc3ccccc3c2=O)C(=O)N=C2SC=CN12 | -4 | 0 | 117* | -5 | -19
COc1ccc(S(=O)(=O)N2CCN(c3ccccc3F)CC2)cc1-c1noc(C)n1 | -19 | . | . | . | .
O=c1c2cc(N3CCOCC3)ccc2[nH]c(=S)n1CCCN1CCCCCC1 | -29 | 39* | 0 | 2 | -50
O=C(NCC(c1ccco1)N1CCN(c2ccccc2F)CC1)C(=O)NC1CCCC1 (stereo not given) | -6 | 4 | 26 | -2 | 2
CCNC(=O)C1CCCN(C(=O)c2c(-c3ccccc3)noc2C)CC1 (stereo not given) | . | . | . | -1 | 0
CCN(CC)CCNC(=O)c1ccc(Sc2ccc(Cl)cc2)c(NC(C)=O)c1 | -31 | 36* | 0 | -6 | -18
CCCCCC1=CCC/C1=N\NC(=O)c1ccc2c(c1)OCO2 | -3 | 31* | 1 | 1 | -9
CCOC(=O)C(NC(=O)c1ccccc1)=C1C=C(C)OC(C)=C1 | 30* | 12 | 0 | -1 | -3
COC(=O)c1sccc1S(=O)(=O)N(CC(=O)NCc1ccc(F)cc1)c1ccc(Cl)cc1 | -16 | . | 1 | . | .
CC(C)N=c1scc(-c2cccs2)n1/N=C/c1ccc(O)c(O)c1O | 4 | -8 | 5 | ? | 55*
COc1ccc([C@H]2[C@H](C(=O)C(C)(C)C)N3N=Cc4ccccc4C3[C@]23N=C(c2ccccc2)OC3=O)cc1OC (stereo not given in full) | -1 | 24 | 1 | 7 | 58*
CNC(=O)c1ccc(NC(=O)C2CCN(S(=O)(=O)c3cccc(C(F)(F)F)c3)CC2)cc1 | -2 | 30* | 1 | 1 | 14
